The whole screen tested about 310,000 compounds, of which about 14,000 (4.5%) showed an effect of 50% or more. Effects have a minus sign here. The entries come from a sample that favours strong results as a whole.
The molecules below were run against human ether-à-go-go-related gene (hERG) potassium channel (human, UniProt Q12809) (assay: primary screen, population patch clamp on CHO cells stably expressing hERG; higher = less effect of the substance).
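Further: peak tail current of the secondary pulse compared with the same well before compound.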

human ether-à-go-go-related gene (hERG) potassium channel, sequence (Q12809 whole entry, looked up): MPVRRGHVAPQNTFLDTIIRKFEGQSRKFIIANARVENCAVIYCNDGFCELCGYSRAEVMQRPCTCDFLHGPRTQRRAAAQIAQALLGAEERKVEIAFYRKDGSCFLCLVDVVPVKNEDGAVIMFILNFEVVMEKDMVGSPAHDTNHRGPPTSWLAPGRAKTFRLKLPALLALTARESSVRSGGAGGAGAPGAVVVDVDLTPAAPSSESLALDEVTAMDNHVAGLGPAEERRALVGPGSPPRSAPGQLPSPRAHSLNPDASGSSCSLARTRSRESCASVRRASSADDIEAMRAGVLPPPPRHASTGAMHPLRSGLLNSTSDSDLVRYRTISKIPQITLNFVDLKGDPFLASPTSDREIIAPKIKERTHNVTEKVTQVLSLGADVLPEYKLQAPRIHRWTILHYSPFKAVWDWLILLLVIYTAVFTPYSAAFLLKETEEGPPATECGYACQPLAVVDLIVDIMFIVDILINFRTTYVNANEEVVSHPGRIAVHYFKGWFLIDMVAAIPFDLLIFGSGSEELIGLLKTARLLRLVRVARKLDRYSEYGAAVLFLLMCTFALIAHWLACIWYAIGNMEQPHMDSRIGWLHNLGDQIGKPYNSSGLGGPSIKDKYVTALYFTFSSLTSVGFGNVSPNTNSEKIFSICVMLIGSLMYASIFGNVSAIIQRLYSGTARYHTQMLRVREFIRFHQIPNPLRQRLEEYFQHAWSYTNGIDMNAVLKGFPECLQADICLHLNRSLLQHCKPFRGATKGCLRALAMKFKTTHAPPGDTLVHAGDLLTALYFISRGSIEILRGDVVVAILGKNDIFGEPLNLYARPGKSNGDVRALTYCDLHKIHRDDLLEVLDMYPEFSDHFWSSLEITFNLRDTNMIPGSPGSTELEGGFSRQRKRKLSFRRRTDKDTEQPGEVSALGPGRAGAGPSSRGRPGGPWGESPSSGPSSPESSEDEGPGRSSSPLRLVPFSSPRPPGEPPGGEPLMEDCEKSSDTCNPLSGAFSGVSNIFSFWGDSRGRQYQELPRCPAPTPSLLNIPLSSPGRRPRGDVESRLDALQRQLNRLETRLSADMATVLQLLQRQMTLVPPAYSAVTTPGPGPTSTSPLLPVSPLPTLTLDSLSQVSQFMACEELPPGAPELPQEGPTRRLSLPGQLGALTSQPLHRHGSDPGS

Going from `O=C(COC(=O)c1ccc(O)cc1)Nc1ccc2[nH]c(=O)[nH]c2c1` to `O=C(O)c1ccccc1-c1ccccc1C(=O)Nc1ccc2c(c1)[nH]c(=O)c1ccccc12`, the “hERG current change (%, negative = inhibition) at 10uM” value rises from 2.48% to 24.5%.

Going from `O=C(Nc1cc([N+](=O)[O-])ccc1Cl)C1CC1` to `O=C(c1ccccc1)c1cccc(NC(=O)C2CC2)c1`, the “hERG current change (%, negative = inhibition) at 10uM” value falls from 14.1% to 0.476%.

First: COc1ccc(Cn2c(=S)[nH]c3cc(C(=O)N4CCCCC4)ccc3c2=O)cc1
Second: COc1ccccc1OCC(=O)Nc1ccccc1C(=O)N1CCCCC1
The “hERG current change (%, negative = inhibition) at 10uM” value of the first is higher: 13.3% for the first, 11.6% for the second.

Going from `Cc1cc(-n2nc3ccccc3n2)c(O)c([N+](=O)[O-])c1` to `CCN(CC)S(=O)(=O)c1ccc(OC)c(NC(=O)c2cccc([N+](=O)[O-])c2C)c1`, the “hERG current change (%, negative = inhibition) at 10uM” value falls from 6.11% to -63.8%.

Going from `COc1ccc(CCNC(=O)COC(=O)C2COc3ccccc3O2)cc1` (stereo not shown) to `Cc1ccc(/C=C/C(=O)OCC(=O)NCc2ccc(Cl)cc2)o1`, the “hERG current change (%, negative = inhibition) at 10uM” value falls from -0.23% to -13.9%.

Going from `CCCn1nnnc1NCc1ccc(N(C)C)cc1` to `CCCOc1ccc(N2C(=O)CC(NCc3ccncc3)C2=O)cc1` (stereo not shown), the “hERG current change (%, negative = inhibition) at 10uM” value falls from 1.95% to -11.6%.

Compared with `CCC(=O)N1N=C(c2ccc(C)o2)CC1c1ccc(Br)cc1` (stereo not shown), `CC(=O)Nc1ccc(S(=O)(=O)N2CCN=C2SCc2ccc(C)cc2)cc1` is higher in “hERG current change (%, negative = inhibition) at 10uM” value: -23.4% for the first, -12% for the second.

Going from `COc1ccc(/C=C/C(=O)NC(=S)NNC(=O)Cc2cccs2)cc1OC` to `COc1ccc(Nc2nc(-c3cccs3)cs2)c(OC)c1`, the “hERG current change (%, negative = inhibition) at 10uM” value falls from 17.9% to 4.09%.

First: CC1=C(C(=O)OC(C)C)C(c2cccs2)N2C(=O)CCSC2=N1 (stereo not shown)
Second: CCOc1ccc(N2C(=O)CC(NC3CCN(C(=O)c4cccs4)CC3)C2=O)cc1 (stereo not shown)
The “hERG current change (%, negative = inhibition) at 10uM” value of the first is higher: -11.5% for the first, -24.7% for the second.

Compared with `CCCCCOP(=O)(OCCCCC)C1(NS(=O)(=O)c2ccccc2)C=CC(=O)c2ccccc21` (stereo not shown), `CCN(CC)S(=O)(=O)c1ccc(NC(=O)c2cc(-c3ccccc3)nc3ccccc23)cc1` is lower in “hERG current change (%, negative = inhibition) at 10uM” value: 9.76% for the first, 1.64% for the second.

First: Nc1cc(=O)[nH]c(=O)n1-c1ccc(Cl)cc1
Second: O=C(Nn1cnnc1)c1ccc(Cl)cc1
The “hERG current change (%, negative = inhibition) at 10uM” value of the first is lower: 15.2% for the first, 17.7% for the second.

Compared with `Cc1ccc(CN2CCN(C(=O)c3ccco3)CC2)cc1`, `C/C(=N\N1CCN(Cc2ccc(C)cc2)CC1)c1ccco1` is lower in “hERG current change (%, negative = inhibition) at 10uM” value: -13.5% for the first, -67.6% for the second.

Compared with `C/C(=N\N1CCN(Cc2ccccc2)CC1)c1ccco1`, `COc1ccccc1N1CCN(S(=O)(=O)Cc2ccccc2Cl)CC1` is lower in “hERG current change (%, negative = inhibition) at 10uM” value: -1.45% for the first, -2.74% for the second.

Going from `CCCOC(c1ccccc1)(c1ccccc1)C(Oc1nc(C)cc(C)n1)C(=O)O` (stereo not shown) to `COc1ccc2cc(S(=O)(=O)Nc3ccccn3)ccc2c1`, the “hERG current change (%, negative = inhibition) at 10uM” value falls from 21.5% to 9.87%.

First: C=CCSc1nnc2c(n1)OC(c1ccco1)Nc1ccccc1-2 (stereo not shown)
Second: O=C(N/N=C/c1ccco1)c1cc(C2CC2)nc2ccccc12
The “hERG current change (%, negative = inhibition) at 10uM” value of the first is lower: -7.61% for the first, 4.56% for the second.

Compared with `CCCSc1nc(N)c(C#N)c(-c2ccc(C)cc2)c1C#N`, `Cc1ccc(Nc2nnc(SCC(=O)NC3CC3)s2)cc1` is lower in “hERG current change (%, negative = inhibition) at 10uM” value: 15.7% for the first, 9.41% for the second.

First: C=CCNC(=O)C1CCN(c2cnccn2)CC1
Second: O=C(NCc1ccccc1Cl)C1CCN(c2cnccn2)CC1
The “hERG current change (%, negative = inhibition) at 10uM” value of the first is higher: 27.8% for the first, -4.12% for the second.

First: COc1cccc(CNC(=O)C2CCN(c3cnccn3)CC2)c1
Second: O=C(NCc1ccc(Cl)cc1)C1CCN(c2cnccn2)CC1
The “hERG current change (%, negative = inhibition) at 10uM” value of the first is higher: -12.4% for the first, -59.9% for the second.

Going from `O=C(NCCc1ccc(Cl)cc1)C1CCN(c2cnccn2)CC1` to `O=C(NCc1ccc(F)cc1)C1CCN(c2cnccn2)CC1`, the “hERG current change (%, negative = inhibition) at 10uM” value falls from -35.3% to -64.9%.

First: Cn1c(=O)c2c(SCc3cccc(C(F)(F)F)c3)nc(-c3ccco3)nc2n(C)c1=O
Second: O=C(CNC(=O)c1ccco1)OCc1c(F)cccc1Cl
The “hERG current change (%, negative = inhibition) at 10uM” value of the first is higher: -3.88% for the first, -5.42% for the second.

Going from `COc1ccccc1CNC(=O)C1(NC(=O)Nc2ccc(C)cc2)CCCCC1` to `CCN(CC)S(=O)(=O)c1ccc(N2CCCC2)c(NC(=O)c2ccccc2OC)c1`, the “hERG current change (%, negative = inhibition) at 10uM” value falls from 30.7% to -65.7%.

Compared with `COC(=O)[C@H]1[C@H]2C[C@@H]3c4[nH]c5cc(OC)ccc5c4CCN3C[C@H]2C[C@@H](OC(=O)c2cc(OC)c(OC)c(OC)c2)[C@@H]1OC`, `COc1cc2c(cc1OC)C(C)N(C(=O)/C=C/c1cc(OC)c(OC)c(OC)c1)CC2` (stereo not shown) is higher in “hERG current change (%, negative = inhibition) at 10uM” value: -12.4% for the first, 7.57% for the second.

Going from `CCCOc1ccc(N2C(=O)CC(NCc3ccc(S(N)(=O)=O)cc3)C2=O)cc1` (stereo not shown) to `CCCOc1ccc(N2C(=O)CC(NCCc3ccc(S(N)(=O)=O)cc3)C2=O)cc1` (stereo not shown), the “hERG current change (%, negative = inhibition) at 10uM” value falls from 4.38% to -5.4%.

Compared with `CCOc1ccc(C(=O)c2cccs2)cc1`, `CCOc1ccc(N2C(=O)CC(NCCNc3ccc(C(=O)c4cccs4)cc3)C2=O)cc1` (stereo not shown) is lower in “hERG current change (%, negative = inhibition) at 10uM” value: -6.82% for the first, -71.5% for the second.

First: CCOc1ccc(N2C(=O)CC(NCCNc3ccc([N+](=O)[O-])cn3)C2=O)cc1 (stereo not shown)
Second: CCCOc1ccc(N2C(=O)CC(NCCNc3ccc([N+](=O)[O-])cn3)C2=O)cc1 (stereo not shown)
The “hERG current change (%, negative = inhibition) at 10uM” value of the first is lower: -77.5% for the first, -72.5% for the second.

First: CCCOc1ccc(N2C(=O)CC(NCCNc3ccc(S(=O)(=O)CC)cc3)C2=O)cc1 (stereo not shown)
Second: COc1ccc(N2C(=O)CC(NCCNc3ccc([N+](=O)[O-])cn3)C2=O)cc1 (stereo not shown)
The “hERG current change (%, negative = inhibition) at 10uM” value of the first is lower: -59.9% for the first, -34% for the second.

Compared with `CCOc1ccc(N2C(=O)CC(NCCc3ccncc3)C2=O)cc1` (stereo not shown), `CCCOc1ccc(N2C(=O)CC(NCC#N)C2=O)cc1` (stereo not shown) is higher in “hERG current change (%, negative = inhibition) at 10uM” value: -5.67% for the first, 2.57% for the second.

First: O=C(COc1ccc(Cl)cc1Br)N1CCN(S(=O)(=O)c2ccccc2)CC1
Second: COc1ccc(S(=O)(=O)N2CCOCC2)cc1NC(=O)c1cccc2c(=O)c(C)c(-c3ccccc3)oc12
The “hERG current change (%, negative = inhibition) at 10uM” value of the first is higher: -9.19% for the first, -32.9% for the second.

Going from `CCn1cc(SCC(=O)Nc2cc(C)on2)c2ccccc21` to `O=C(CSc1nnnn1-c1cccc2ccccc12)N1CCOCC1`, the “hERG current change (%, negative = inhibition) at 10uM” value falls from 7.98% to -25%.

Compared with `Cc1csc(Sc2ccc([N+](=O)[O-])cc2C(=O)OCC(=O)NC2CCCC(C)C2C)n1` (stereo not shown), `CCN(CC)S(=O)(=O)c1ccc(OC)c(NC(=O)c2cccc(C)c2[N+](=O)[O-])c1` is higher in “hERG current change (%, negative = inhibition) at 10uM” value: -26.2% for the first, -14.5% for the second.

First: COc1ccc(C(=O)Nn2c(CC(C)C)nc3cc(Cl)ccc3c2=O)c(OC)c1
Second: CCN(CC)S(=O)(=O)c1ccc(N2CCCC2)c(NC(=O)c2ccc(OC)cc2OC)c1
The “hERG current change (%, negative = inhibition) at 10uM” value of the first is higher: 13.4% for the first, -43% for the second.

Going from `Cc1cccc(CCNC(=O)C2CCCN(c3cnccn3)C2)c1` (stereo not shown) to `O=C(NC(=S)N1C[C@H]2C[C@H](C1)c1cccc(=O)n1C2)c1ccc(Cl)cc1`, the “hERG current change (%, negative = inhibition) at 10uM” value rises from -11.5% to -8.28%.

First: O=S(=O)(NC1CCCCC1NS(=O)(=O)c1ccc(F)cc1)c1ccc(F)cc1 (stereo not shown)
Second: Cn1cc(C(=O)NC2CCCCC2)c(=O)c2cc(S(=O)(=O)N3CCOCC3)ccc21
The “hERG current change (%, negative = inhibition) at 10uM” value of the first is lower: -5.29% for the first, 11.8% for the second.

Going from `O=C1OC(c2ccc(Cl)cc2)=N/C1=C\N1CC2CC(C1)c1cccc(=O)n1C2` (stereo not shown) to `O=C1OC(c2ccc(Br)cc2)=N/C1=C\N1CC2CC(C1)c1cccc(=O)n1C2` (stereo not shown), the “hERG current change (%, negative = inhibition) at 10uM” value rises from -72% to -45.2%.

Going from `O=C1OC(c2ccc([N+](=O)[O-])cc2)=N/C1=C/N1CC2CC(C1)c1cccc(=O)n1C2` (stereo not shown) to `O=c1cccc2n1C[C@@H]1C[C@@H]2CN(CC(O)c2ccc([N+](=O)[O-])cc2)C1` (stereo partly shown), the “hERG current change (%, negative = inhibition) at 10uM” value rises from -55.1% to -49%.

First: Nc1cc(C(=O)N2CCN(c3ccc([N+](=O)[O-])cc3)CC2)ccc1N1CC2CC(C1)c1cccc(=O)n1C2 (stereo not shown)
Second: CCN(CC)S(=O)(=O)c1ccc(N2CCOCC2)c(NC(=O)c2cccc3ccccc23)c1
The “hERG current change (%, negative = inhibition) at 10uM” value of the first is lower: -35.3% for the first, 7.99% for the second.

Compared with `O=C(O)CC(Sc1n[nH]c(=S)s1)C(=O)O` (stereo not shown), `CCN(CC)S(=O)(=O)c1ccc(O)c(NC(=O)c2cc(-c3cc(OC)c(OC)c(OC)c3)nc3ccccc23)c1` is lower in “hERG current change (%, negative = inhibition) at 10uM” value: 18.2% for the first, -59.2% for the second.

First: CCN(CC)S(=O)(=O)c1ccc(N2CCOCC2)c(NC(=O)c2ccccc2F)c1
Second: CCN(CC)S(=O)(=O)c1ccc2[nH]c(=O)cc(C(=O)Nc3ccccc3N3CCOCC3)c2c1
The “hERG current change (%, negative = inhibition) at 10uM” value of the first is higher: -15.8% for the first, -18.9% for the second.

Compared with `COc1cc(-c2cc(C(=O)Nc3ccc(S(N)(=O)=O)cc3)c3ccccc3n2)cc(OC)c1OC`, `CCN(CC)S(=O)(=O)c1ccc(N2CCOCC2)c(NC(=O)c2cccc3c(=O)c(C)c(-c4ccccc4)oc23)c1` is lower in “hERG current change (%, negative = inhibition) at 10uM” value: 29.2% for the first, -55% for the second.

Compared with `CCN(CC)S(=O)(=O)c1ccc(N2CCCCC2)c(C(=O)Nc2ccccc2N2CCOCC2)c1`, `CCN(CC)S(=O)(=O)c1ccc(N2CCCC2)c(NC(=O)Cc2cc(OC)c(OC)c(OC)c2)c1` is higher in “hERG current change (%, negative = inhibition) at 10uM” value: -51.1% for the first, -8.43% for the second.

First: CCN(CC)S(=O)(=O)c1ccc(OC)c(NC(=O)c2ccc(OC)c([N+](=O)[O-])c2)c1
Second: Cl.N=c1c2c(n(Cc3ccc(Cl)cc3)c3c1CCC3)CCC2
The “hERG current change (%, negative = inhibition) at 10uM” value of the first is lower: -24.4% for the first, -2.06% for the second.

From PMC4336329 (PLoS ONE, 2015)
